High-throughput results from PubChem.
This is a sample that favours compounds with a hit; in the whole collection about 8.1% have one here.
Epigenetic reg – derepresses silenced GFP reporter in murine cells. murine LDR cells, GFP reporter derepression, 30 h. 280,000 compounds, 0.2% hits. Potency, µM (series often up to 53.9 µM), for the others: at the highest dose GFP activation, most hits filed as activators; note: % of control where 0% means no effect; nearly all actives have a fitted effect of over 60% in size
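In this reporter-derepression format, murine cells bearing a silenced integrated CMV-GFP locus incubate with test compound (30 h, 37 C), then are washed and imaged; fluorescent objects of 20–120 um count as induced cells.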
RORgamma inh – blocks mouse ROR gamma transcriptional activity | P51450 | Drosophila S2 Gal4-RORgamma UAS-luciferase reporter, 20 h | Potency, µM (doses to about 53.6 µM), inactives show at the top dose activity change, negative = inhibition, usual class: inhibitors | 310,000 compounds, 5.4% hits | AID 2551; note: % is set by controls: 0 for no effect and ±100 for the full control effect; nearly all actives have a fitted effect of over 60% in size
Target sequence (P51450 whole entry, looked up, the tested form may be a part): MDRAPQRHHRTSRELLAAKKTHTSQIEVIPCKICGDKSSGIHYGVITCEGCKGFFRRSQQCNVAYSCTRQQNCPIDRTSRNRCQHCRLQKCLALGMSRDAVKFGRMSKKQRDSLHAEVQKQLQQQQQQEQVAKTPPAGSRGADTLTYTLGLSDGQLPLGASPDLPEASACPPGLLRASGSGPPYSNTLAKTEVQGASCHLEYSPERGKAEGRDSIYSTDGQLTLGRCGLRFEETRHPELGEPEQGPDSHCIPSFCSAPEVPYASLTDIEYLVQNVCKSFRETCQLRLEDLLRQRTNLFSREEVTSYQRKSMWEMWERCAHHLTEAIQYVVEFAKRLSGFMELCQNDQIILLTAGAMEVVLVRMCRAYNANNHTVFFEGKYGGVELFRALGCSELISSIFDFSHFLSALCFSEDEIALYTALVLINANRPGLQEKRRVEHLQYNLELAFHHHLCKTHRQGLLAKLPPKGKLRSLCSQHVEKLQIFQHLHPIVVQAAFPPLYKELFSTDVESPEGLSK
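Luciferase reporter read in Schneider cells carrying Gal4-RORγ (mouse) and UAS-Photinus luciferase; cells given compound 1 h before 700 uM copper sulfate induction, then incubated 20 h at ambient temperature.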
PINK1 modulator – PINK1 expression modulation | PINK1 immunofluorescence, high-content cytometry, 24 h | Potency, µM (top dose mostly 76.6 µM), without a hit: at the top dose activation (PINK1 increase), most hits filed as activators | 410,000 compounds, 0.2% hits; active = well fitted activation curve with a large enough effect; inconclusive = small, poorly fitted or top-dose-only effect; cell line not stated here; note: % of control where 0% means no effect; nearly all actives have a fitted effect of over 65% in size
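Fluorescence from anti-PINK1 antibody, together with nuclear and cell stains, was scanned on a laser-scanning cytometer. Before staining, stable-line cells were incubated 24 hours with compounds at 5 concentrations; primary antibody 12 h at 10 degrees C.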
ClpP mod – qHTS Assay for Activators of ClpP; purified B. subtilis ClpP, FRET peptide cleavage, 20 min; AID 651965, 2013; ATP-dependent Clp protease proteolytic subunit (Bacillus subtilis (strain 168)), P80244; 340,000 compounds, 1.9% hits; Potency, µM (top dose mostly 57.5 µM), without a hit: at the highest dose activity change, negative = active; active = well fitted falling curve with a large enough effect; inconclusive = small, poorly fitted or top-dose-only effect; inactive = no such curve, though single readings can be large or run the other way; note: the source files actives as falling curves though it sought activators and does not explain the sign; nearly all actives have a fitted effect of over 65% in size
Target sequence (P80244 whole entry, looked up): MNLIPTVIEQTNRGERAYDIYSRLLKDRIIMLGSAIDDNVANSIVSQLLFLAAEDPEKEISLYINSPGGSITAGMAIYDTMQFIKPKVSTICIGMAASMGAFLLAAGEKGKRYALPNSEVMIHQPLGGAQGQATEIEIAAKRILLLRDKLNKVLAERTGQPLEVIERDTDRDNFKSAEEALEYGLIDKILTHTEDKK
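ClpP 10 microg/mL final, pH 8 Tris/KCl buffer with BSA, glycerol, Tween-20; compound pinned in; FRET-FV substrate; RT 20 min; Ex320/Em430; ΔFRET vs ADEP 5.8 microM, DMSO, no enzyme.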
Sfp inh – blocks B. subtilis Sfp PPTase activity | AID 1490 | Q9F4F7 | 310,000 compounds, 3.5% hits | Biochemical Sfp PPTase activity, qHTS | Potency, µM, without a hit: largest response in the series, negative = inhibition, most hits filed as inhibitors;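 note: the enzyme is Sfp with the accession as filed and its product quenches rhodamine fluorescence; 0% = enzyme reaction without inhibitor and -100% = no enzyme wells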
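Buffer: 50 mM Hepes-Na pH 7.6, 10 mM MgCl2, 0.01% Nonidet P-40, 0.01% BSA. Enzyme 15 nM, pre-exposed to compound 15 min; substrates then added and fluorescence change tracked over 30 min.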
Gal4-VP16 FLuc – Gal4-VP16 reporter inhibition counter-screen; Drosophila S2 Gal4-VP16 UAS-luciferase, luminescence, 20 h; Potency, µM (series often up to 53.6 µM), for inactives: at the top dose activity, negative = inhibition, actives largely listed as inhibitors; 310,000 compounds, 3.5% hits; AID 2546;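 note: Gal4-VP16 expression switched on by copper sulfate through the metallothionein promoter; % is set by controls: 0 for no effect and ±100 for the full control effect; nearly all actives have a fitted effect of over 50% in size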
The depositor's hits bear a star; u = inconclusive; x = no result given; ! = a repeat was not active; [ ] = dose if it differs, or a comment. Unless noted, calls come from the whole dose curve; as a rule, active = well fitted curve in the direction sought with a large enough effect; inconclusive = small, poorly fitted or top-dose-only effect, or another doubt; inactive = no such curve, though single readings can be large; an effect the other way counts as inactive or inconclusive. Potency is the fitted concentration of half-maximal effect.

SMILES	Epigenetic reg	RORgamma inh	PINK1 modulator	ClpP mod	Sfp inh	Gal4-VP16 FLuc
COc1cccc(C(=O)Nc2ccccc2C(=O)OCc2cc(=O)n3nc(C4CC4)sc3n2)c1	-3%	x	1%	-4%	x	x
N#Cc1c(-c2cccc(Br)c2)cc(-c2ccco2)[nH]c1=O	-1%	u	-1%	x	u	1%
CCOCCCNC(=O)C(c1ccc(Cl)cc1)N(Cc1cccs1)C(=O)c1ccc(NC(C)=O)cc1 (stereo not drawn)	1%	x	2%	0%	x	x
COC(=O)c1sc2ccccc2c1C(=O)OC	1%	-5%	-1%[38.3 µM]	-3%	6%	0%
Cc1c(-c2ccc(F)cc2)nc(N)c(C#N)c1-c1cccnc1	-1%	18%	-1%	x	23%	-8%
OCCCCNc1cccc2ccccc12	-1%	-34%	4%[38.3 µM]	16µM*	-25%	8%
CC1CCN(CCn2c(=S)[nH]c3cc4c(cc3c2=O)OCO4)CC1	2%	-20%	2%	x	-19%	6%
CCOc1ccc(C2C(C(=O)Nc3ccccc3C)=C(C)Nc3nnnn32)cc1 (stereo not drawn)	3%	x	4%	1%	x	x
C(=N\Nc1ccc2nncn2n1)/c1ccccn1	-2%	-32%	-2%	x	32µM*	5%
CC/C=C\C/C=C\C/C=C\CCCCCCCC(=O)O	11%	-11%	1%	-1%	79µM*!	9%
CN(C)S(=O)(=O)N(CC(=O)NCCSCc1cccc(Cl)c1)c1ccccc1	0%	x	0%	2%	x	x
COc1ccc(C(=O)N/N=C(\C)c2ccc3c(c2)C2C=CCC2C(c2ccccc2)N3)cc1 (stereo not drawn)	0%	u	-1%	0%	79µM*	0%
O=C(Nc1nccs1)[C@@H]1CC=C[C@@H]2CCN(C3CC3)C(=O)[C@@H]21	x	x	x	-1%	x	x
CN(C)S(=O)(=O)c1cccc(NC(=S)N/N=C/c2cc(Br)ccc2O)c1	14%	1%	u	x	5%	-8%
CCCCSc1nnc2c(n1)OC(c1ccc(C)s1)Nc1ccccc1-2 (stereo not drawn)	-1%	x	1%	-3%	x	x
COc1cccc(NS(=O)(=O)c2ccc3c(c2)n(C)c(=O)n3C)c1	-2%	x	5%	1%	x	x
Cc1ccc(SCCNC(=S)Nc2ccc(C)cc2C)cc1	0%	3.5µM*	1%	0%	-12%	7.9µM*
COc1ccc2c(Sc3ccccc3)c(C(=O)NCCN(C)C)[nH]c2c1	-2%	x	4%	-3%	x	x
COCCNC(=S)NNc1cccc(C(=O)O)c1	-3%	-12%	0%	0%	7.1µM*	-2%
Cc1ccc(C(c2nnnn2CC2CCCO2)N2CCN(C(=O)c3ccco3)CC2)cc1 (stereo not drawn)	-2%	11%	0%	-1%	10%	-15%
CN(C(=O)c1ccno1)c1nnc(-c2cnccn2)s1	0%	-16%	-1%	-3%	50µM*	0%
O=C(Nc1cccc(S(=O)(=O)Nc2ccccc2Cl)c1)c1ccc(Cl)nc1	-1%	u	9%	-1%	-3%	6.3µM*
CSCCC(NC(=O)c1cccc([N+](=O)[O-])c1)C(=O)OCC(=O)N1CCCC1=O (stereo not drawn)	x	x	-1%	-2%	x	x
CN(C)c1ccc(CC2C(=O)Nc3ccccc32)cc1 (stereo not drawn)	7%	17%	u	x	45µM*	13%
Cc1cc(-n2c(SCC(=O)Nc3ccc(Br)cc3)nc3n[nH]c(C)c3c2=N)ccc1Cl	x	u	0%	-21%	24%	20µM*
SMILES	Epigenetic reg	RORgamma inh	PINK1 modulator	ClpP mod	Sfp inh	Gal4-VP16 FLuc
Cc1ccc(NC(=S)NCCC2=CCCCC2)cc1	2%	5.6µM*	5%	x	-1%	6.3µM*
COCCNC(=O)C(=O)Nc1ccc(Cl)cc1C	-2%	13%	4%	x	18%	2%
CCOC(=O)c1cccc(NC(=O)C2=C(C)C(=O)OC23CCCCC3)c1	-1%	x	0%	-2%	x	x
COCCCN1C(=O)/C(=C/c2ccc(CNS(=O)(=O)c3ccccc3)o2)C(C(=O)OC)=C1C	-5%	11%	-2%	x	14µM*	-18%
O=C1N=NC(=O)N1c1ccccc1	x	1%	1%	1%	24%	2%
O=C(Nc1ccc(OC(F)F)c(Cl)c1)c1ccccn1	-1%	u	0%	-4%	8%	22%
CCN1C(=O)c2cccc3c(S(=O)(=O)Nc4ccc(OC)cc4OC)ccc1c23	-1%	u	7%	-2%	10%	18µM*
O=C(NC(=S)N(CCO)Cc1ccccc1)c1cc(Br)ccc1Cl	-3%	0.79µM*	-1%	-2%	9%	1.8µM*
NNC(=S)Nc1ccccc1Cl	3%	7.9µM*	0%	x	10%	11µM*
NCCCCCc1nnc(SCc2ccccc2Cl)o1	-1%	1µM*	-1%	-1%	5%	0.45µM*
COc1ccc(Cn2nnnc2C(c2cc3cccc(C)c3[nH]c2=O)N2CCOCC2)cc1 (stereo not drawn)	-1%	9%	7%[38.3 µM]	-20%	3%	1%
Cc1ccc(Nc2nc(-c3ccc(S(=O)(=O)N4CCCC4)cc3)cs2)cc1C	0%	10%	5%[38.3 µM]	u	-19%	0%
